From PubChem BioAssay

Test system: not listed separately
Test: small-molecule microarray binders of probe aNog, primary screen, biochemical, biotinylated probe, 635/667 nm fluorescence (AID 1115);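 also: probe is biotinylated aNog protein used at 0.15 µg/mL for 1 h at 4 C; z-score combines 667 nm fluorescence of each spot with its signal to noise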
Settings: higher = more signal

| Structure (SMILES) | composite z-score |
| --- | --- |
| CCc1cccc(NC(=O)O[C@H]2[C@H](OC(=O)Nc3ccc4c(c3)OCO4)[C@H](OC(=O)Nc3ccc4c(c3)OCO4)[C@@H](OC)O[C@@H]2CO)c1 | -0.312 |
| C=C(COC)/C(=C/C[C@H](OC(=O)c1ccncc1)c1cccc(OCCO)c1)c1cnc2ccccc2c1 | -0.145 |
| COCCn1c(C(=O)N2CCCC2)cc2c1C[C@H]1CN(C(=O)c3ccccc3)[C@@](Cc3ccccc3)(C(=O)OC)[C@@H]21 | 2.73 |
| O=C1C2C=CC(C(O)C(c3ccccc3)c3ccccc3)N(Nc3ccccc3)C2C(=O)N1c1ccccc1 (stereo unspecified) | 0.162 |
| Cc1ccc(S(=O)(=O)N2[C@@H](c3ccccc3)C(C(=O)O)=CC[C@H]2c2ccc(C#N)cc2)cc1 | 0.823 |
| C=CCC(OC(C)=O)[C@@H]1[C@@H](N(Cc2cc3ccccc3o2)C(=O)c2ccc(-c3ccccc3)cc2)c2cc(OCCCO)ccc2N1C(=O)c1ccc2ccccc2n1 (stereo partly specified) | -0.961 |

Biological target: Torsin-1A-interacting protein 1 (Homo sapiens) (UniProt Q5JTV8)
Test: LAP1 binders from COS7 cell lysate, primary screen, small-molecule microarray, 635/667 nm fluorescence (AID 1116)
Settings: COS7-hLAP1 lysate binding, 635 nm fluorescence, higher = more signal

Sequence of Torsin-1A-interacting protein 1 (Homo sapiens) (Q5JTV8 whole entry, looked up): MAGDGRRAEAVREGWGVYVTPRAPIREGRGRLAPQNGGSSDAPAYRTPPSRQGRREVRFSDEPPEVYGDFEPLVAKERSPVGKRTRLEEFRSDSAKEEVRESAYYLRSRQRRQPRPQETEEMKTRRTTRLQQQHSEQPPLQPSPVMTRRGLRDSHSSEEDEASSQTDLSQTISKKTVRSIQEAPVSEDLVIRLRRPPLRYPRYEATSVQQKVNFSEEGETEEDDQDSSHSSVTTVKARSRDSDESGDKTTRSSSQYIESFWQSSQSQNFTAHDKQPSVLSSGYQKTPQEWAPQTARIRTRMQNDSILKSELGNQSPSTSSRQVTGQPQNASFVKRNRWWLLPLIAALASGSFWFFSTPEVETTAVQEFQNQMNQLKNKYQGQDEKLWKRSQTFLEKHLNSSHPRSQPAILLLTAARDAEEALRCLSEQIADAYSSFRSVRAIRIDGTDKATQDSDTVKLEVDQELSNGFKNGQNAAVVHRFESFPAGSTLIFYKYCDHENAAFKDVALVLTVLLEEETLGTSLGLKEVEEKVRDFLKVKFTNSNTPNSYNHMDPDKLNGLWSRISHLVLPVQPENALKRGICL

| Structure (SMILES) | composite z-score |
| --- | --- |
| COCCCNC(=O)[C@@]1(Sc2ccc(C)cc2)CC(=O)N(C2CCCCC2)[C@@H]1c1ccc(CO)cc1I | 1.34 |
| [N-]=[N+]=NCc1ccccc1C[C@]1(C(=O)O)COC(c2ccc(OCCCO)cc2)=N1 | -1.24 |
| COC(=O)[C@@]1(Cc2ccc(OC)cc2)[C@H]2c3cc(C(=O)N(C)C)n(Cc4ccsc4Br)c3C[C@H]2CN1C(=O)c1ccccc1 | 2.24 |
| CCCCC(=C=CC[C@@H](O)c1ccc(OCCO)cc1)C[C@@H](O)c1ccccn1 | 0.642 |
| O=C1NC(=O)C2C1C=CC(C(O)c1cccc(O)c1)N2Nc1ccc(Cl)cc1Cl (stereo unspecified) | -0.369 |
| [N-]=[N+]=NCc1ccccc1C[C@]1(C(=O)NCc2ccccc2)N=C(c2ccc(OCCCO)cc2)O[C@H]1c1ccccc1CN=[N+]=[N-] | 1.9 |
| O=C1O[C@H](c2ccccc2)[C@H](c2ccccc2)N2[C@H]1[C@@H](C(=O)N1CCN(c3ncccn3)CC1)[C@]1(C(=O)Nc3ccccc31)[C@H]2c1ccc(O)cc1 | -0.15 |
| COC(=O)[C@@]1(Cc2ccc(F)cc2)[C@H]2c3cc(C(=O)N4CCCC4)n(CCO)c3C[C@H]2CN1C(=O)c1ccccc1 | 0.956 |
| O=C1NC(=O)C2C1C=CC(C(O)c1ccc(F)cc1)N2Nc1ccccn1 (stereo unspecified) | 0.513 |
| CC[C@H](C)C(=O)O[C@H]1CC[C@]2(C)C3=C(CCC2C1(C)C)[C@]1(C)CC[C@H]([C@H](C)CCCC(C)C)[C@@]1(C)CC3 (stereo partly specified) | 0.14 |
| CCCC[C@H]1OB(O)C[C@H]2C1=C(COC)C[C@H]1C(=O)C=CC(=O)[C@H]12 | -0.22 |
| CCCCCCCCCCC(O)C1C=CC2C(=O)N(C)C(=O)C2N1N1CCCCC1 (stereo unspecified) | -0.428 |
| C=CC[C@]1(C(=O)NCCCOC)N=C(c2ccc(OCCCO)cc2)O[C@H]1c1ccccc1 | 1.03 |
| CC1CC/C=C\[C@H]2OC34C=CCN(c5ccc(Cl)cc5)C(=O)[C@H]3N(CCCO)C(=O)[C@]4(C)C2C(=O)O1 (stereo partly specified) | -1.06 |
| C=C(CC1([C@@H](NP(=O)(c2ccccc2)c2ccccc2)[C@H]2C[C@@H]2CCN(C(=O)OCC)S(=O)(=O)c2ccc(C)cc2)CC1)c1ccccc1 | 0.379 |
| COCC1=C([C@H](O)CCc2ccccc2)[C@H](CO)n2c(=O)n(-c3ccccc3)c(=O)n2C1 | -0.103 |
| COC(=O)c1ccc([C@H](NC(=O)c2ccccc2)[C@]2(C)C[C@H]2C2CCCCC2)cc1 | 0.462 |
| COCCOC(=O)N1C(=O)[C@@]2(c3cc(C#CC4=CCCCC4)ccc31)[C@H](c1ccccc1OCCO)N1[C@H](c3ccccc3)[C@H](c3ccccc3)OC(=O)[C@H]1[C@@H]2C(N)=O | 0.383 |

| Structure (SMILES) | composite z-score |
| --- | --- |
| C=CCC(OC(C)=O)[C@@H]1[C@@H](N(Cc2cc3ccccc3o2)C(=O)Cc2ccc(OC)cc2)c2cc(OCCCO)ccc2N1C(=O)Cc1ccc2ccccc2c1 (stereo partly specified) | 0.475 |
| COc1ccc([Si](C)(C)[C@H]2[C@H](CCO)O[C@@]3(C(=O)N(Cc4ccccc4)c4ccc(N(C=O)c5ccccc5)cc43)[C@@H]2C)cc1 | 0.431 |
| CC(C)CNC(=O)[C@@H]1c2ccccc2C(=O)N(Cc2ccccc2Cl)[C@H]1c1ccc(CO)cc1 | 1.69 |
| CCCCNC(=O)c1ccc(C#C[Si](C)(C)C)c(OC(C)=O)c1 | 0.37 |
| COc1cc2c(cc1O)C(c1ccc(CN3CCCC3)cc1)N(Cc1cccc(OC(F)(F)F)c1)CC2 (stereo unspecified) | 0.62 |
| C=CCOC(=O)[C@H]1[C@@H]2C(=O)O[C@@H](c3ccccc3)[C@@H](c3ccccc3)N2[C@@H](c2ccc(OCCOC(=O)[C@H]3C[C@H]4C(=O)NCC(=O)N4[C@H]3c3ccc(O)cc3)cc2)[C@]12C(=O)Nc1ccc(I)cc12 | 0.365 |
| NC(=O)N1C(=O)C2C(C1=O)C1C=C(CCCO)C2C(c2ccc(CN3CCCC3)cc2)N1Cc1cccc(OC(F)(F)F)c1 (stereo unspecified) | -0.226 |
| C=C(CCCC)C(=O)CC[C@H](OC(C)=O)c1ccccc1OCCO | 0.173 |
| C=CCC(OC(C)=O)[C@@H]1[C@@H](N(Cc2cccc3ccccc23)C(=O)c2ccc(-c3ccccc3)cc2)c2cc(OCCCO)ccc2N1C(=O)c1ccc2ccccc2n1 (stereo partly specified) | 0.529 |
| COC(=O)[C@@]1(Cc2ccccc2)[C@@H]2[C@@H](CC(=O)[C@H]2CC(=O)C(=O)N(C)C)CN1C(=O)c1ccccc1 | 1.38 |
| COCCOC(=O)N1C(=O)[C@@]2(c3cc(C#Cc4ccc(OC)cc4)ccc31)[C@H](C(=O)Nc1nc3ccccc3s1)[C@H]1C(=O)O[C@H](c3ccccc3)[C@H](c3ccccc3)N1[C@@H]2c1ccccc1OCCO | 0.188 |
| CCc1cccc(NC(=O)O[C@H]2[C@H](OC(=O)Nc3ccc4c(c3)OCO4)[C@H](OC(=O)Nc3ccc4c(c3)OCO4)[C@@H](OC)O[C@@H]2CO)c1 | 0.154 |
| C=C(COC)/C(=C/C[C@H](OC(=O)c1ccncc1)c1cccc(OCCO)c1)c1cnc2ccccc2c1 | 0.756 |
| COCCn1c(C(=O)N2CCCC2)cc2c1C[C@H]1CN(C(=O)c3ccccc3)[C@@](Cc3ccccc3)(C(=O)OC)[C@@H]21 | 1.12 |
| O=C1C2C=CC(C(O)C(c3ccccc3)c3ccccc3)N(Nc3ccccc3)C2C(=O)N1c1ccccc1 (stereo unspecified) | 0.429 |
| Cc1ccc(S(=O)(=O)N2[C@@H](c3ccccc3)C(C(=O)O)=CC[C@H]2c2ccc(C#N)cc2)cc1 | 1.84 |
| C=CCC(OC(C)=O)[C@@H]1[C@@H](N(Cc2cc3ccccc3o2)C(=O)c2ccc(-c3ccccc3)cc2)c2cc(OCCCO)ccc2N1C(=O)c1ccc2ccccc2n1 (stereo partly specified) | 0.554 |
